PubChem BioAssay (NCATS)
Results filed as inconclusive are left out. Active and inactive are the calls of the source. Calls follow the shape of the dose curve; as a rule, active = well fitted curve in the direction sought with a large enough effect; inconclusive = small, poorly fitted or top-dose-only effect, or another doubt; inactive = no such curve, though single readings can be large; an effect the other way counts as inactive or inconclusive.

What was measured:
[1] = Quantitative High-Throughput drug screen in 47 multiple myeloma cell lines against the NCATS MIPE library collection: JJN3_DSMZ cell viability assay (AID 1918966; also: nearly all actives have a fitted effect of over 50% in size; also: potency is read from the fitted curve at half-maximal effect)
Method in brief: (§1)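 Approved and investigational drugs from MIPE 4.0 were added by pin tool to 500 cells per well. After 48 hours at 37C, ATP-based CellTiter-Glo luminescence indicated remaining viability.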

[2] = Quantitative High-Throughput drug screen in 47 multiple myeloma cell lines against the NCATS MIPE library collection: KMS27_JCRB cell viability assay (AID 1918970); conditions: KMS27 myeloma cells, CellTiter-Glo ATP viability, 48 h; viability (% of DMSO): at 45.8 µM (top of the series); also: nearly all actives have a fitted effect of over 30% in size
Method in brief: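 Luminescent ATP read-out (CellTiter-Glo, 5 min at room temperature) after 48 h compound exposure of 500 KMS27_JCRB cells per well; DMSO wells define full viability and media-only wells zero.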

[3] = Quantitative High-Throughput drug screen in 47 multiple myeloma cell lines against the NCATS MIPE library collection: KMS12BM_JCRB cell viability assay (AID 1918971); also: nearly all actives have a fitted effect of over 35% in size; also: potency is read from the fitted curve at half-maximal effect
Method in brief: (§2)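 qHTS of the MIPE 4.0 collection: 500 myeloma cells/well, 48 h drug exposure at 37C in 5% CO2, then CellTiter-Glo for 5 min at room temperature before luminescence reading.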

[4] = Quantitative High-Throughput drug screen in 47 multiple myeloma cell lines against the NCATS MIPE library collection: KMS12PE_JCRB cell viability assay (AID 1918972); also: nearly all actives have a fitted effect of over 30% in size
Method in brief: as §2

[5] = Quantitative High-Throughput drug screen in 47 multiple myeloma cell lines against the NCATS MIPE library collection: KMS26_JCRB cell viability assay (AID 1918975); also: nearly all actives have a fitted effect of over 45% in size
Method in brief: as §2

[6] = Quantitative High-Throughput drug screen in 47 multiple myeloma cell lines against the NCATS MIPE library collection: MOLP8_DSMZ cell viability assay (AID 1918977); also: nearly all actives have a fitted effect of over 45% in size
Method in brief: (§3)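 Viability after 48 h drug exposure was measured as ATP-dependent luminescence. Cells, 500 per well, sat at 37 °C under 5% CO2; DMSO wells set 100%, media-only wells 0%.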

[7] = Quantitative High-Throughput drug screen in 47 multiple myeloma cell lines against the NCATS MIPE library collection: NCIH929_DSMZ cell viability assay (AID 1918978); also: nearly all actives have a fitted effect of over 35% in size
Method in brief: as §3

[8] = Quantitative High-Throughput drug screen in 47 multiple myeloma cell lines against the NCATS MIPE library collection: OCIMY1_PLB cell viability assay (AID 1918979); also: nearly all actives have a fitted effect of over 35% in size
Method in brief: as §3

[9] = Quantitative High-Throughput drug screen in 47 multiple myeloma cell lines against the NCATS MIPE library collection: LP1_DSMZ cell viability assay (AID 1918982); also: nearly all actives have a fitted effect of over 35% in size; also: potency is read from the fitted curve at half-maximal effect
Method in brief: as §3

[10] = Quantitative High-Throughput drug screen in 47 multiple myeloma cell lines against the NCATS MIPE library collection: KMS28PE_JCRB cell viability assay (AID 1918983); also: nearly all actives have a fitted effect of over 35% in size
Method in brief: as §3

[11] = Quantitative High-Throughput drug screen in 47 multiple myeloma cell lines against the NCATS MIPE library collection: KMS34_JCRB cell viability assay (AID 1918985); also: nearly all actives have a fitted effect of over 40% in size
Method in brief: as §3

[12] = Quantitative High-Throughput drug screen in 47 multiple myeloma cell lines against the NCATS MIPE library collection: KMS21BM_JCRB cell viability assay (AID 1918974); conditions: ATP luminescence, 48 h; viability: at 45.8 µM (top of the series)
Method in brief: as §1

[13] = Quantitative High-Throughput drug screen in 47 multiple myeloma cell lines against the NCATS MIPE library collection: MM1R_ATCC cell viability assay (AID 1918981); also: nearly all actives have a fitted effect of over 35% in size
Method in brief: as §3

[14] = Quantitative High-Throughput drug screen in 47 multiple myeloma cell lines against the NCATS MIPE library collection: H1112_PLB cell viability assay (AID 1918967; also: nearly all actives have a fitted effect of over 30% in size)
Method in brief: as §1

[15] = Quantitative High-Throughput drug screen in 47 multiple myeloma cell lines against the NCATS MIPE library collection: Karpas25_ECACC cell viability assay (AID 1918968; also: nearly all actives have a fitted effect of over 35% in size; also: potency is read from the fitted curve at half-maximal effect)
Method in brief: as §1

[16] = Quantitative High-Throughput drug screen in 47 multiple myeloma cell lines against the NCATS MIPE library collection: KMS20_JCRB cell viability assay (AID 1918973); also: nearly all actives have a fitted effect of over 45% in size
Method in brief: as §1

[17] = Quantitative High-Throughput drug screen in 47 multiple myeloma cell lines against the NCATS MIPE library collection: L363_DSMZ cell viability assay (AID 1918984); also: nearly all actives have a fitted effect of over 40% in size
Method in brief: as §3

[18] = Quantitative High-Throughput drug screen in 47 multiple myeloma cell lines against the NCATS MIPE library collection: MMM1_PLB cell viability assay (AID 1918976)
Method in brief: as §3

[19] = Quantitative High-Throughput drug screen in 47 multiple myeloma cell lines against the NCATS MIPE library collection: MM1S_ATCC cell viability assay (AID 1918980); also: nearly all actives have a fitted effect of over 45% in size
Method in brief: as §3

Measured: Potency

Nc1ccn(C[C@@H](CO)OCP(=O)(O)O)c(=O)n1
not listed: [12] | [13] | [14] | [15] | [16] | [17] | [18] | [19]
inactive: all other assays above

C[C@](Cc1c[nH]c2ccccc12)(NC(=O)OC1C2CC3CC(C2)CC1C3)C(=O)NC[C@H](NC(=O)CCC(=O)O)c1ccccc1 (stereo partly specified)
inactive: [1] | [3] | [12] | [5] | [6] | [8] | [13] | [9]

CC(C)(C)[N+]([O-])=Cc1ccc(S(=O)(=O)O)cc1S(=O)(=O)O
not listed: [3] | [4] | [11] | [12] | [18] | [19]
inactive: all other assays above

Nc1ccn(C2CO[C@H](CO)O2)c(=O)n1 (stereo partly specified)
active: [3] 0.833 µM | [18] 4.69 µM
inactive: [14] | [15] | [2] | [8] | [13] | [9] | [10] | [17]

NC(=O)c1ncn([C@@H]2O[C@H](CO)[C@@H](O)[C@@H]2O)c1N
active: [18] 2.64 µM
not listed: [4] | [6] | [12] | [15] | [16] | [17]
inactive: all other assays above

Cc1ccccc1C(=O)Nc1ccc(C(=O)N2CCCC(O)c3cc(Cl)ccc32)c(C)c1 (stereo unspecified)
inactive: [14] | [3] | [6] | [8] | [13] | [10] | [11]
active: [1] 13.2 µM | [15] 14.8 µM | [9] 18.7 µM

O=C(NNC(=O)c1ccc(CNS(=O)(=O)c2ccc(F)c(Cl)c2)cc1)c1ccccc1
inactive: [1] | [16] | [6] | [8] | [13] | [10] | [11]

CC(=O)O[C@@]12CO[C@H]1C[C@H](O)[C@@]1(C)C(=O)[C@H](O)C3=C(C)[C@@H](OC(=O)C(O)[C@@H](NC(=O)OC(C)(C)C)c4ccccc4)C[C@@](O)([C@@H](OC(=O)c4ccccc4)[C@@H]21)C3(C)C (stereo partly specified)
not listed: [4] | [5] | [12] | [16] | [18]
inactive: all other assays above
